Screening data: PubChem, National Center for Advancing Translational Sciences (NCATS)
Compounds with a hit are over-represented: about 2.8% of the library has one in this group of screens.
Pol eta inh-1 = qHTS for Inhibitors of Polymerase Eta; DNA polymerase eta (Homo sapiens), Q9Y253; hit rate 1.2% among 390,000; AID 588591, 2011; recombinant Pol eta, fluorescent DNA replication assay; Potency, µM (top dose mostly 114 µM), usual class: inhibitors
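Pol eta at 10 nM preincubated with compounds 15 min at room temperature; reaction started with fluorescent substrate (50 nM final) and read kinetically at 0 and 10 min.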
WRN helicase inh-1 = qHTS for Inhibitors of WRN Helicase | Bifunctional 3'-5' exonuclease/ATP-dependent helicase WRN (Homo sapiens), Q14191 | Potency, µM (doses to about 114 µM), usual class: inhibitors | hit rate 0.46% among 360,000 | AID 651768, 2012 | WRN helicase unwinding, fluorescent forked duplex, kinetic; also: nearly all actives have a fitted effect of over 55% in size
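WRN at 20 nM final was preincubated with compound for 15 min at room temperature; reaction started with 100 nM forked duplex oligonucleotide carrying fluorophore and quencher plus 2 mM ATP (final). Unwinding followed kinetically by red fluorescence (ex 525/em 598 nm).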
POLB inh = qHTS Assay for Inhibitors of DNA Polymerase Beta; Potency, µM (series often up to 114 µM), usual class: inhibitors; P06746; Pol beta primer extension/strand displacement, fluorescence kinetic; hit rate 1.3% among 340,000; AID 485314, 2010
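Pol beta (10 nM) was preincubated with compound for 15 min at room temperature. The reaction was then started with 50 nM substrate and read immediately and after a further 10 min at room temperature.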
PI5P4Ka inh = qHTS for Inhibitors of phosphatidylinositol 5-phosphate 4-kinase (PI5P4K); Phosphatidylinositol 5-phosphate 4-kinase type-2 alpha (Homo sapiens), P48426; PI5P4Kalpha enzyme, ADP-Glo luminescence, 60 min; stronger effect = lower value; max response, %; hit rate 1.2% among 330,000; AID 652105, 2013; active = max response of -50% or lower; inconclusive = between -30% and -50%; inactive = -30% or higher; also: value at the top dose of about 77 µM
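Reactions run in 0.038 M HEPES pH 7.4, 0.28 mM EGTA, 0.1% CHAPS and 5% DMSO, with PI5P4Kalpha, substrate, compound and 5 microM ATP final, one hour at room temperature. Readout is ADP-Glo luminescence.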
POLI inh = qHTS for Inhibitors of Polymerase Iota | Pol iota fluorescent replication assay, 10 min | Potency, µM (titrated, usually from 115 µM), actives largely listed as inhibitors | hit rate 1% among 390,000 | AID 588590, 2011
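Pol iota at 10 nM preincubated 15 min with compounds at room temperature; reaction started with fluorescent substrate, 50 nM final. Fluorescence read kinetically at 0 and 10 min; buffer-only wells as negative control.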
Pol kappa inh-1 = qHTS for Inhibitors of Polymerase Kappa | DNA polymerase kappa (Homo sapiens), Q9UBT6 | hit rate 0.53% among 400,000 | AID 588579, 2011 | Potency, µM (doses to about 107 µM), most hits filed as inhibitors | purified Pol kappa, fluorescent DNA synthesis assay, 10 min
Target sequence (Q9UBT6 whole entry, looked up): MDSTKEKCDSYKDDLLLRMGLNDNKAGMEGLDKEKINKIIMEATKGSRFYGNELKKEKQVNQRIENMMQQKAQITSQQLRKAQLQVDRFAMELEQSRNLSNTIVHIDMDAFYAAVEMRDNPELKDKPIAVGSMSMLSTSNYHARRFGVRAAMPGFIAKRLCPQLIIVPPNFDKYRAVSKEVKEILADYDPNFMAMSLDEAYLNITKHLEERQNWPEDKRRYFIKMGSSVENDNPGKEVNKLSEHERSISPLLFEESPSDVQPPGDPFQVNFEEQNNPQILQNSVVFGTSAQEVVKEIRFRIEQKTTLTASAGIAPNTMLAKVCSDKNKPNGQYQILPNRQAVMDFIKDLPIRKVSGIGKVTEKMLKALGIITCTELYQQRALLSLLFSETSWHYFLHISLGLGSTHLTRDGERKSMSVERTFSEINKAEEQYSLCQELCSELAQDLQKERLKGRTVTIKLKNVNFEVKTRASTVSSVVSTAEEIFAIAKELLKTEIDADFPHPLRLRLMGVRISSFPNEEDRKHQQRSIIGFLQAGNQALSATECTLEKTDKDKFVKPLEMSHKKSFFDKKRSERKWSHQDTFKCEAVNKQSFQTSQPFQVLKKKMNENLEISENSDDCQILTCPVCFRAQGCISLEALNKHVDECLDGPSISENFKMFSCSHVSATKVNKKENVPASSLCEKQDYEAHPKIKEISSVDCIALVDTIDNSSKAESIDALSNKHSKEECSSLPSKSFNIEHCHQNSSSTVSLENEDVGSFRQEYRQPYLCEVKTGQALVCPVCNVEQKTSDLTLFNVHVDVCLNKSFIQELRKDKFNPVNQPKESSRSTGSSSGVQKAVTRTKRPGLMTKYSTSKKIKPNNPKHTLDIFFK
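10 nM Pol kappa preincubated 15 min at room temperature with compounds, then reaction started with substrate at 50 nM final. Fluorescence read kinetically at 0 and 10 min; buffer-only wells served as negative control.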
Pol kappa inh-2 = qHTS for Inhibitors of Polymerase Kappa: Confirmatory Assay for Cherry-picked Compounds. shares compounds with Pol eta inh-1. purified Pol-kappa, fluorescent strand-displacement substrate. Potency, µM, actives largely listed as inhibitors. hit rate 76% among 920. AID 720501, 2013
Pol eta inh-2 = qHTS for Inhibitors of Polymerase Eta: Confirmatory Assay for Cherry-picked Compounds; AID 720502, 2013; Potency, µM, most hits filed as inhibitors; hit rate 64% among 2,600; shares compounds with Pol eta inh-1; Pol eta primer extension, TAMRA/BHQ fluorescence, 10 min
WRN helicase inh-2 = qHTS for Inhibitors of WRN Helicase: Confirmatory Assay for Cherry-picked Compounds; Potency, µM (highest dose often 57.1 µM), most hits filed as inhibitors; hit rate 63% among 610; WRN helicase DNA unwinding, fluorescence kinetic; shares compounds with WRN helicase inh-1; AID 720497, 2013; also: nearly all actives have a fitted effect of over 65% in size
TO displacement = qHTS for Inhibitors of WRN Helicase: Thiazole Orange DNA Binding Counterscreen; thiazole orange DNA binding displacement, fluorescence; shares compounds with WRN helicase inh-1; hit rate 10% among 610; Potency, µM (doses to about 57.1 µM), actives largely listed as inhibitors;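 also: drop in dye fluorescence marks compound binding to DNA; nearly all actives have a fitted effect of over 60% in size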
BLM helicase inh = qHTS for Inhibitors of WRN Helicase: BLM Helicase Counterscreen for WRN Inhibitors; hit rate 60% among 610; shares compounds with WRN helicase inh-1; Recombinant BLM helicase DNA unwinding, red fluorescence; Potency, µM (top dose mostly 57.1 µM), most hits filed as inhibitors; AID 720503, 2013; also: nearly all actives have a fitted effect of over 60% in size
ADP-Glo counter = qHTS for Inhibitors of PI5P4K: ADP-Glo counter assay; shares compounds with PI5P4Ka inh; ADP-Glo detection counter-screen, luciferase luminescence, no enzyme; Potency, µM (doses to about 76.9 µM), actives largely listed as inhibitors; 1,100 tested, under 10 active; AID 743285, 2014
A number is an active result; - = inactive; ? = inconclusive; . = no result given; ! = not confirmed by another sample; [ ] = remark or other dose. Unless noted, calls follow the shape of the dose curve; as a rule, active = well fitted curve in the direction sought with a large enough effect; inconclusive = small, poorly fitted or top-dose-only effect, or another doubt; inactive = no such curve, though single readings can be large; an effect the other way counts as inactive or inconclusive.

SMILES | Pol eta inh-1 | WRN helicase inh-1 | POLB inh | PI5P4Ka inh | POLI inh | Pol kappa inh-1 | WRN helicase inh-2 | TO displacement | BLM helicase inh | others
O=C1CSC(=S)N1c1ccccc1 | - | - | . | - | - | - | . | . | .
O=C(NCCCN1CCOCC1)c1sc2cc([N+](=O)[O-])ccc2c1Cl | - | 28.2µM | - | -67.7 | - | - | - | - | ? | ADP-Glo counter=-
Cn1cnc([N+](=O)[O-])c1S(=O)(=O)Oc1cccc2ccccc12 | - | - | . | - | ? | - | ? | - | ?
Cc1cccc(CCNS(=O)(=O)c2ccc3c(c2)NC(=O)C(C)S3)c1 (stereo unspecified) | - | - | - | - | - | - | . | . | .
CCCN1C(=O)/C(=C/C=C2\N(CC)c3ccccc3C2(C)C)SC1=S | 56.2µM | 18.9µM | - | - | - | - | 21.5µM | - | 21.5µM
CC1(C)CC(=O)C(C(c2cc([N+](=O)[O-])ccc2Cl)C2C(=O)CC(C)(C)CC2=O)C(=O)C1 | - | - | . | - | - | - | . | . | .
Cc1nn(CCc2nc(-c3ccco3)cs2)c2[nH]c(=O)cc(C(F)(F)F)c12 | 32µM | 35µM | 22µM | . | 13µM | 35µM | ? | - | 22µM
O=C(c1ccccc1)c1ccc2nc(-c3ccco3)c(-c3ccco3)nc2c1 | 12.6µM | 15.8µM | 8.91µM | -99.6 | 3.98µM | 25.1µM | 15.2µM | 24.1µM | 8.57µM | Pol kappa inh-2=?;Pol eta inh-2=?;ADP-Glo counter=-
CC(/C=C/c1ccc(Cl)o1)=C\C(=O)O | 22µM | - | 32µM | - | ? | - | . | . | . | Pol eta inh-2=48
COc1ccc(CCn2c(C)ccc2C)cc1OC | . | . | - | . | . | . | . | . | .
CCn1c(COc2ccccc2)nnc1SCC(=O)NC1CC1 | - | - | - | - | - | - | . | . | .
COc1cc2oc(=O)ccc2cc1O | . | . | . | . | . | - | . | . | .
CCn1c(CC(=O)Nc2ccccc2F)nnc1SCC(=O)NC1CCCCC1 | ? | -[11.6 µM] | - | - | ? | ? | . | . | . | ADP-Glo counter=-
CN(C)c1ccc(/C=C/c2ccc3ccccc3[n+]2C)cc1 | ? | 40µM | 18µM | ? | 40µM! | 50µM | 24µM | 27µM | 27µM
CC1CCCCC12NC(=O)N(CC(=O)Nc1sc3c(c1C(N)=O)CCC3)C2=O (stereo unspecified) | 18µM | ? | 32µM | -60 | ? | - | . | . | . | ADP-Glo counter=-
CC1(C)CC(=O)C(C(C2=C(O)CC(C)(C)CC2=O)c2ccc(O)c([N+](=O)[O-])c2)=C(O)C1 | ? | ? | - | -68 | ? | - | 22µM | ? | -
CN(C)c1ccc(C=Cc2nccc3ccccc23)cc1 | . | 79µM | . | - | . | . | ? | - | ?
C=CCn1c(SCC(=O)c2ccc(O)c(O)c2)nnc1-c1ccc(C)cc1 | ? | ? | . | - | ? | ? | 19µM | - | ?
COc1cc(C(=O)Nc2scc(-c3ccc(C)cc3)c2C(=O)O)cc(OC)c1OC | - | - | - | -85 | - | - | . | . | . | ADP-Glo counter=-
COc1ccccc1OCCSc1nc(-c2ccc(C(C)(C)C)cc2)nc2cc(=O)[nH]n12 | ? | . | - | . | - | - | ? | ? | 27.1µM
Oc1ccc(O)c(Cc2nc3ccccc3[nH]2)c1 | - | 89.1µM | - | - | - | - | 21.5µM | ? | 6.81µM
COC(=O)c1ccc(CCc2cc(O)c(Br)cc2O)cc1 | - | 25µM | . | -52 | - | - | - | - | ?
Cc1ccc(N2CCN(S(=O)(=O)c3c(C)noc3C)CC2C)cc1 (stereo unspecified) | - | - | - | - | - | - | . | . | .
O=C(O)COc1ccccc1/C=N/NC(=O)c1cc(-c2ccc(Cl)cc2)nc2ccccc12 | ? | ? | - | - | - | - | ? | ? | 27µM
Oc1cc2cc(-c3csc(-c4ccc(F)cc4)n3)ccc2[nH]1 | . | . | . | . | - | - | . | . | .
SMILES | Pol eta inh-1 | WRN helicase inh-1 | POLB inh | PI5P4Ka inh | POLI inh | Pol kappa inh-1 | WRN helicase inh-2 | TO displacement | BLM helicase inh | others
COc1ccc2c(c1)CCc1sc(NC(=O)c3cccc(Br)c3)nc1-2 | - | . | - | . | - | - | . | . | .
CCn1c(SCC(=O)NCc2ccco2)nnc1-c1ccncc1 | . | . | - | . | . | . | . | . | .
CN(C)S(=O)(=O)c1ccc(Cl)c(NC(=O)COC(=O)/C=C/c2ccco2)c1 | ? | - | ? | - | ? | - | . | . | . | Pol eta inh-2=?
ClC(Cl)(Cl)C1=NCc2nnn(Cc3ccccc3)c2N1 | . | - | . | - | . | . | . | . | .
COc1cc(/C=C2\SC(=Nc3cccnc3)NC2=O)cc(OC)c1OC | ? | 12.6µM | - | -89.1 | - | - | - | - | -
CC(C)=CCc1c(O)cc2oc(C)cc(=O)c2c1O | . | . | . | . | . | - | . | . | .
O=C1Nc2cc(Cl)ccc2Nc2cscc21 | - | . | . | . | ? | - | . | . | . | ADP-Glo counter=-
C=CCn1c(SCC(=O)Nc2c(C)n(C)n(-c3ccccc3)c2=O)nc2scc(-c3ccccc3)c2c1=O | - | - | - | - | - | - | . | . | .
COc1ccc(/C=C/C(=O)c2ccc(OC)cc2OC)c(OC)c1 | - | - | - | - | - | - | . | . | .
Cc1nc(C(=O)O)sc1C1(C)CC(c2cccc([N+](=O)[O-])c2)=NO1 (stereo unspecified) | - | - | . | - | - | - | . | . | .
